# Screens (PubChem)
# An excerpt weighted towards active compounds, which were near 13% of everything screened.
# AID923: qHTS Assay for Allosteric/Competitive Inhibitors of Caspase-1: Spectroscopic Profiling in AFC Spectral Region; compound fluorescence, AFC spectral region (405/520 nm); Potency, µM (highest dose often 57.5 µM), usual class: activators; 75,000 compounds, 1.1% hits; AID 923, 2007
#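 Compound autofluorescence profiled at 405 nm ex/520 nm em during kinetic caspase 1 run (50 nM enzyme, 5 uM Ac-WEHD-AFC, HEPES pH 7.5, 10 mM DTT). Titration up to 57 uM; baseline from regression intercept, normalized to AFC standard curve.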
# 4MU fluor: compounds fluorescent in 4-MU spectral region. compound autofluorescence, 340/450 nm, 4-MU equivalents; hits give high values. max dye-equivalent concentration, M. 59,000 compounds, 11% hits. AID 589; in the data active means max dye-equivalent concentration above about 10 nM; inconclusive means mostly about 1.1 nM to 9.6 nM
#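 Compounds in 100 mM Tris, pH 8.0, incubated 15 min at room temperature, then fluorescence read at 340 nm excitation/450 nm emission. Signal converted to 4-MU dye-equivalent concentration using an on-plate six-point 4-MU standard curve.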
# HADH2 inh: inhibitors of human HADH2 dehydrogenase | Q99714 | recombinant HADH2, NADH fluorescence, beta-hydroxybutyryl-CoA | Potency, µM (doses to about 57.1 µM), hits mostly inhibitors | 73,000 compounds, 3.4% hits; further: nearly all actives have a fitted effect of over 60% in size
# Target sequence (Q99714 whole entry, looked up, one chain of several): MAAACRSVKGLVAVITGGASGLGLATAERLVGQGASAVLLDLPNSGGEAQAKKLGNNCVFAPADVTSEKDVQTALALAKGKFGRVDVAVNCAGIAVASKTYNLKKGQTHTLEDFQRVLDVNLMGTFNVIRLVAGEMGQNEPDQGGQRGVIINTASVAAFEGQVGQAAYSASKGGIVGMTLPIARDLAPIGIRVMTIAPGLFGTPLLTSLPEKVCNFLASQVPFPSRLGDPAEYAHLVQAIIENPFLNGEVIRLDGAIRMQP
#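 Activity measured as NADH fluorescence gain (360/450 nm), taken as the change between first and last reads of a 4-min kinetic run. Conditions: pH 9.0 Tris buffer, 20 nM E. coli-expressed His-tagged enzyme, 1 mM NAD+, 90 uM beta-hydroxybutyryl-CoA; 15-min compound preincubation.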
# A350 fluor: compound fluoresces in the Alexa 350 spectral region; Compound autofluorescence, 340/450 nm, Alexa 350 dye-equivalents; hits give high values; max dye-equivalent concentration, M; 59,000 compounds, 11% hits; AID 590; in the data active means max dye-equivalent concentration above about 10 nM; inconclusive means mostly about 1.1 nM to 9.6 nM
# HSD17B inh: blocks hydroxysteroid 17-beta dehydrogenase activity; Q99714; recombinant HSD17B10, NADH fluorescence kinetic; Potency, µM (series often up to 57.1 µM), usual class: inhibitors; 75,000 compounds, 7.6% hits; AID 893;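 further: the protocol describes HADH2 (HSD17B10) and not the HSD17B4 of the title; nearly all actives have a fitted effect of over 70% in size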
#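 His-tagged E. coli-expressed HADH2 at 20 nM in 100 mM Tris-HCl pH 9.0 with 0.01 % Tween-20, preincubated 15 min with compound at room temperature. Reaction with 1 mM NAD+ and 90 uM beta-hydroxybutyryl coenzyme A; NADH fluorescence (360/450 nm) read kinetically over 4 min, last minus first point.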
# A number is an active result; - = inactive; ? = inconclusive; . = not tested or not shown; [ ] = dose if it differs, or a comment. Unless noted, the call rests on the fitted dose curve; in most records, active means well fitted curve in the direction sought with a large enough effect; inconclusive means small, poorly fitted or top-dose-only effect, or another doubt; inactive means no such curve, though single readings can be large; an effect the other way counts as inactive or inconclusive.
SMILES,AID923,4MU fluor,HADH2 inh,A350 fluor,HSD17B inh
CC1CCN(CC(=O)NCc2ccccc2)CC1,-,-,-,-,-
CCC(=O)OCC(=O)C1(OC(=O)CC)C(C)CC2C3CCC4=CC(=O)C=CC4(C)C3(Cl)C(O)CC21C (stereo not drawn),-,.,.,.,-
COC(=O)CN=C1OC(=O)N2C(=O)C3=C4C(C[C@H]5C(=O)N(c6ccccc6)C(=O)[C@H]5[C@H]4[C@@]12Cc1ccccc1)[C@H]1C(=O)N(c2ccccc2)C(=O)[C@H]1[C@H]3C (stereo partly drawn),-,.,.,.,-
COc1ccc2cc3cc(C(=O)NCCCN4CCOCC4)oc3nc2c1,-,6.8e-06M,3.2µM,6.4e-06M,25µM
Fc1ccc(-c2nc3nc4ccccc4nc3n2Cc2ccco2)cc1,-,1.3e-07M,-,1.7e-07M,?
O=C(c1cc(-c2ccccc2)nc2ccccc12)N1CCN(c2ccccn2)CC1,-,-,-,-,-
COc1ccc(-c2cc(C(F)(F)F)nc(SCCC(=O)N3CCOCC3)n2)cc1,-,1.76e-08M,?,1.63e-08M,?
CCC(Oc1ccccc1)C(=O)Nc1ccc(-c2nnc(-c3ccco3)o2)cc1 (stereo not drawn),-,-,-,-,31.6µM
O=C(CSc1nc2ccccc2nc1SCC(=O)N1CCOCC1)N1CCOCC1,-,.,-,.,-
CCN1CCN(CCCNC(=O)c2cc3cc4ccc(OC)cc4nc3o2)CC1,-,5.5e-06M,?,5.3e-06M,25µM
Cn1c(SCc2ccccc2)nnc1-c1ccncc1,-,3.7e-08M,-,4e-08M,-
c1ccc(C(c2nnnn2C2CCCCC2)N2CCc3ccccc3C2)nc1 (stereo not drawn),-,1.8e-07M,-,1.4e-07M,32µM
Cc1noc(NC(=O)Nc2ccccc2F)c1C#N,-[11.5 µM],-,-[11.4 µM],-,-[11.4 µM]
CCOc1ccc2nc(NCCNC(=O)CC)c(C#N)cc2c1,-,-,-,-,-
CCOC(=O)Cc1cc(=O)n2[nH]c(C)cc2n1,-,-,-,-,-
Cc1ccc(NC(=O)CSC2=C(C#N)C(c3ccc4c(c3)OCO4)C3=C(CCCC3=O)N2)c(C)c1 (stereo not drawn),-,.,?,.,?
Cc1cc(C(=O)COC(=O)CN(C)S(=O)(=O)c2ccc(Cl)cc2)c(C)n1Cc1cccs1,-,-,-,-,-
CN(C)CCCNc1ncnc2nc[nH]c12,-[11.5 µM],-,-[11.4 µM],-,-[11.4 µM]
Cc1nn(-c2ccccc2)c2[nH]c(=O)c(CNc3ccc(N4CCOCC4)cc3)cc12,-,-,-,-,-
COC(=O)c1ccc(CCc2cc(O)ccc2O)cc1,-[11.5 µM],-,1.3µM,-,0.79µM
COc1ccc(-c2ccc(=O)n(CC(=O)NCc3ccco3)n2)cc1,-,-,-,?,-
COC(=O)c1ccc(C(NC(=O)OCc2ccccc2)/C(=C/[C@@H](C)C(=O)NCc2ccc(OC)c(O)c2)c2cccnc2)cc1 (stereo partly drawn),-,.,-,.,-
O=C(O)CN1C(=O)O[C@@H](c2ccccc2)C1=O,-[11.5 µM],-,-[11.4 µM],-,-[11.4 µM]
O=C1c2sc3nc4ccccc4n3c2C(=O)N1c1ccccc1Cl,-,-,7.9µM,-,-
C=CC[C@@H]1C=C[C@@H](O/N=C\[C@@H](OC)[C@H](C)/C=C\CC(=O)OC)[C@@H](CO)O1,-[11.5 µM],.,-[11.4 µM],.,-[11.4 µM]
SMILES,AID923,4MU fluor,HADH2 inh,A350 fluor,HSD17B inh
Cc1ccc(CNC(=O)CN2CCC(C(N)=O)CC2)cc1,-,2.9e-08M,-,5.67e-08M,-
FC(F)(F)c1cc(-c2ccco2)nc(-n2nc(C(F)(F)F)cc2C2CC2)n1,-,?,-,?,25µM
CNC(=O)[C@@H]1O[C@@H](n2cnc3c(NCc4ccc(N)cc4)ncnc32)[C@@H](O)[C@H]1O,-,-,-,-,-
S=c1nc(-c2ccccc2)n(Cc2ccco2)c2c1CCCC2,-,.,-,.,-
CCN(CC)CCNC(=O)Cn1c(-c2ccccn2)nc2ccccc21,-,-,?,?,25.1µM
FC(F)(F)c1cc(-c2ccco2)nc(-n2nnc3ccccc32)n1,-,1.2e-07M,32µM,1.3e-07M,?
N/N=C1/c2ccccc2N[C@H]1OC(=O)Nc1cccc(Cl)c1,-[11.5 µM],-,-[11.4 µM],-,-[11.4 µM]
COC(=O)c1ccc(C(NC(=O)OCc2ccccc2)/C(F)=C/[C@@H](C)C(=O)N[C@@H](CO)Cc2ccccc2)cc1 (stereo partly drawn),-,.,-,.,-
CCOC(=O)CSC1=C(C#N)C(c2ccc(C)cc2)C(C(=O)OC)C(=O)N1 (stereo not drawn),.,-,.,-,.
Cc1ccccc1N1C(=O)c2sc3nc4c(c(=O)n3c2C1=O)CCC4,-,.,25µM,.,-
c1nc(NC2CCNCC2)c2cc(-c3ccoc3)ccc2n1,-,2.7e-08M,-,2.86e-08M,25.1µM
COc1ccc(-c2cc(-c3cccs3)c(C#N)c(SCC(=O)NCc3ccco3)n2)cc1,-,1.97e-07M,15.8µM,1.59e-07M,25.1µM
O=C(COc1ccc(Br)cc1)Nc1ccc(-c2nnc(-c3ccco3)o2)cc1,-,-,?,-,-
CC(C)c1cc(NC(=O)CSc2nnc(-c3ccccc3F)n2C)on1,-,?,-,?,-
CCCc1cc(=O)oc2cc3occ(C)c3cc12,-,.,-,.,25.1µM
CN1CCN(C(=O)CSc2nc(-c3cccs3)cc(-c3cccs3)c2C#N)CC1,-,8.95e-08M,-,9.28e-08M,25.1µM
CCN(CC)CCOc1cc2c(nn1)Oc1ccccc1N2C,-,8.36e-07M,-,1.19e-06M,25.1µM
Cc1nc2ccccc2n1CC(=O)NCCN1CCCC1,-,-,-,-,-
CCN(CC)CCOc1ccc(Br)cc1,-,.,-,.,-
CSc1ccc(-c2nc(CSCC(=O)N3CCOCC3)c(C)o2)cc1,-,-,-,-,25.1µM
COc1ccc(-c2cc(C(F)(F)F)nc(SCC(N)=O)n2)cc1,-,7.2e-08M,31.6µM,6.75e-08M,31.6µM
CN(C)S(=O)(=O)n1cnc2ccccc21,-,8.11e-06M,-,5.01e-06M,-
COC(=O)c1ccc(OCC(=O)c2ccc(O)cc2O)cc1,-,-,-,?,-
CCOc1ccc(-n2c(SCC(=O)NCc3ccco3)nc3c(c2=O)SCC3)cc1,-,?,-,?,-
CCCSC1=C(C#N)C(c2ccc(OC)cc2)C2=C(CC(C)(C)CC2=O)N1 (stereo not drawn),.,4.6e-08M,.,8.5e-08M,.
SMILES,AID923,4MU fluor,HADH2 inh,A350 fluor,HSD17B inh
COc1cccc(-c2ccc3ncnc(N(C)C)c3c2)c1,-,-,-,-,-
COc1ccc(OC)c(NC(=O)CSc2nnc(CNc3ccc(C)cc3C)o2)c1,-,-,-,-,-
CCOC(=O)CSC1=C(C#N)C(C)C2=C(CCCC2=O)N1 (stereo not drawn),-,6.5e-08M,-,5.4e-08M,-
Clc1ccccc1CNCC1CCC(CNCc2ccccc2Cl)CC1 (stereo not drawn),-,.,-,.,-
CCCc1cc(=O)oc2cc(C)c3c(C)coc3c12,-,.,-,.,?
COC(=O)C(Cc1cnc[nH]1)NC(=O)C1CCC(=O)N1 (stereo not drawn),-,-,-,-,-
